# ChEMBL document CHEMBL3988442, “University of Dundee, Small-Polar-MMV Screening Library” (2021)
# Screen size: about 66,000 compounds; about 960 (1.5%) showed an effect of 50% or more. Many of the other results were omitted from the sample, so strong results are more common in it than they were.
# System: Trypanosoma brucei
# Experiment: Trypanosoma brucei 72 hour study
# Type: functional, organism-based
# Parameters: scale not given: in the data most compounds retested in dose-response had high values
compound,measurement,setting,value
OC(CNc1nc(C2CCCC2)nc2c1CCNCC2)C(F)(F)F (stereo not given),Percent Effect,"30 µM, 30.03 µM",99.48%
Cc1nc2c(c(NCC(O)C(F)(F)F)n1)CCNCC2 (stereo not given),Percent Effect,"30 µM, 30.03 µM",-77.95%
OC(CNc1ncnc2c1CCNCC2)C(F)(F)F (stereo not given),Percent Effect,"30 µM, 30.03 µM",-18.54%
N#Cc1cccc(CN2CCC3(CC2)CC(c2ccncc2)C(=O)N3)c1.O=C(O)C(F)(F)F.O=C(O)C(F)(F)F (stereo not given),Percent Effect,"30 µM, 30.03 µM",43.46%
CCOc1ncccc1NC(=O)c1cc(C)c(C)s1,Percent Effect,"30 µM, 30.03 µM",63.47%
CCOc1ncccc1NC(=O)c1cc(C)sc1C,Percent Effect,"30 µM, 30.03 µM",-36.47%
CCOc1ncccc1NC(=O)c1ccc(C)s1,Percent Effect,"30 µM, 30.03 µM",-25.8%
O=C1NCC2(CCCN(Cc3ccccc3F)C2)Oc2ccccc21 (stereo not given),Percent Effect,"30.3 µM, […]",-8.26%
COc1ccccc1CCN1CCCC(CN(C)Cc2c[nH]c(C)n2)C1 (stereo not given),Percent Effect,"30 µM, 30.03 µM",9.173%
CCCN(CCC)c1ncc(S(=O)(=O)c2ccccc2)c(N)n1,Percent Effect,"30.3 µM, […]",81.44%
CC(=O)Nc1ccc(CCC2(NC(=O)C3CC3)CCCCC2)cn1,Percent Effect,"30.3 µM, […]",1.37%
C1CC(N2C[C@@H]3COC[C@]3(COCC3CCOCC3)C2)C1.O=C(O)C(F)(F)F,Percent Effect,"30.3 µM, […]",-71.78%
Cc1cnn(CCC(=O)N2CCN(C(=O)C3CC3)[C@@H]3CS(=O)(=O)C[C@@H]32)c1,Percent Effect,"30 µM, 30.03 µM",64.13%
Cc1noc([C@@]23CCO[C@@H]2CCN(Cc2scnc2C)C3)n1.O=C(O)C(F)(F)F,Percent Effect,"30.3 µM, […]",7.313%
CN1CCN([C@@H]2CCN(CC3=Cc4cc(Cl)ccc4OC3)C[C@H]2O)CC1,Percent Effect,"30.3 µM, […]",22.23%
C1CCCN(C2CCCN(Cc3noc(C4CC4)n3)C2)CC1 (stereo not given),Percent Effect,"30.3 µM, […]",49.07%
CCOCC(=O)N1C[C@@H]2CCN(c3cnccn3)C[C@@H]2C1.O=C(O)C(F)(F)F,Percent Effect,"30.3 µM, […]",-17.39%
O=C(CCNCc1cc(O)c2cc(F)ccc2n1)N1CCCC1,Percent Effect,"30 µM, 30.03 µM",-42.31%
COCC(=O)N1CCN(Cc2cc(-c3ccncc3)nn2C)CC1,Percent Effect,"30.3 µM, […]",-0.9188%
O=C(Nc1cccnc1)NC1CCN(c2ccccc2OC(F)F)C1 (stereo not given),Percent Effect,"30 µM, 30.03 µM",-24.57%
O=C(O)C(F)(F)F.c1cncc(N2CCC3(CCCN(c4ccncc4)C3)CC2)c1,Percent Effect,"30.3 µM, […]",-3.759%
O=C(NCCn1cccc1)C1CCCOC1 (stereo not given),Percent Effect,"30 µM, 30.03 µM",2.367%
COCCN1CCC(CNC(=O)Nc2ccc(SC(F)(F)F)cc2)C1 (stereo not given),Percent Effect,"30.3 µM, […]",90.18%
CN1CCO[C@@H]2CN(C(=O)NCc3ccccc3)CC[C@@H]2C1.O=C(O)C(F)(F)F,Percent Effect,"30.3 µM, […]",-54.53%
COc1ccc(CN2CCc3nc4ccsc4c(=O)n3CC2)c(C)c1C,Percent Effect,"30.3 µM, […]",7.671%
CCOCCCNCc1cc2c(C)cc(C)cc2n2c(=O)n(C)nc12,Percent Effect,"30.3 µM, […]",2.995%
Cc1nc(CCNC(=O)C(N)c2c(C)n[nH]c2C)sc1C (stereo not given),Percent Effect,"30.3 µM, […]",-1.575%
Fc1cccc(N2CCCC3(C2)CN(c2ncccn2)CCO3)c1.O=C(O)C(F)(F)F.O=C(O)C(F)(F)F (stereo not given),Percent Effect,"30 µM, 30.03 µM",-26.54%
CO[C@@H]1CCN(c2nnc(C)s2)C[C@@H]1Cc1ccccc1.O=C(O)C(F)(F)F,Percent Effect,"30.3 µM, […]",-5.303%
Cl.O=C(c1ccccc1F)N1CC2(CCNCC2)c2cc(Cl)ccc21,Percent Effect,"30.3 µM, […]",-26.55%
CNC(=O)CN1CC[C@H]2CN(C(=O)c3ccccc3C)C[C@H]2C1.O=C(O)C(F)(F)F,Percent Effect,"30.3 µM, […]",-31.13%
O=C(c1nc(-c2ccc3cc[nH]c3c2)no1)N1CCCC1,Percent Effect,"30 µM, 30.03 µM",53.89%
Cc1cc(-c2cnc(NCc3ccccn3)nc2C(C)C)on1,Percent Effect,"30.3 µM, […]",94.64%
CCCN1C[C@H](NC(=O)c2ccccc2F)[C@@H](c2ccc(OC)cc2)C1,Percent Effect,"30.3 µM, […]",-8.438%
Cc1ccc(CNCc2c[nH]nc2C(C)(C)C)c(OC2CCOC2)c1 (stereo not given),Percent Effect,"30 µM, 30.03 µM",-38.61%
CC1CCN(S(=O)(=O)c2cccnc2)c2ccccc2S1 (stereo not given),Percent Effect,"30 µM, 30.03 µM",80.08%
Cc1cccc(CN2CC3(CCN(Cc4ccoc4)CC3)OCC2=O)n1.O=C(O)C(F)(F)F.O=C(O)C(F)(F)F,Percent Effect,"30.3 µM, […]",-93.34%
COc1cccc(CN2CCCCC2c2n[nH]cc2-c2cc(C)no2)c1.Cl (stereo not given),Percent Effect,"30.3 µM, […]",52.03%
CC(C)c1cc(=O)[nH]c(-n2nc(C3CC3)cc2N)n1,Percent Effect,"30 µM, 30.03 µM",99.41%
Cc1nc(CN2CCO[C@H]3[C@H](OCC(=O)N(C)C)CC[C@@H]32)cs1.O=C(O)C(F)(F)F,Percent Effect,"30 µM, 30.03 µM",-32.64%
COc1ccc(C2Nc3cc(Cl)ccc3C3=NCCN32)cc1O (stereo not given),Percent Effect,"30.3 µM, […]",12.75%
CC(CC(=O)N1CCN(c2cnccn2)CC1)c1ccc(F)cc1 (stereo not given),Percent Effect,"30 µM, 30.03 µM",-67.22%
O=C(O)C(F)(F)F.O=C1CC2(CNCCN(C(=O)Nc3ccccc3)C2)CN1 (stereo not given),Percent Effect,"30.3 µM, […]",-24.96%
COCC1CC2(CCN(Cc3cccc(C#N)c3)CC2)CN1C(C)C.O=C(O)C(F)(F)F.O=C(O)C(F)(F)F (stereo not given),Percent Effect,"30 µM, 30.03 µM",-12.65%
CNC(=O)CN1CC[C@H]2CN(C(=O)c3ccoc3)C[C@H]2C1.O=C(O)C(F)(F)F,Percent Effect,"30.3 µM, […]",-45.09%
Fc1cccc(CN2CCOC3(COCCN(CC4CC4)C3)C2)c1.O=C(O)C(F)(F)F.O=C(O)C(F)(F)F (stereo not given),Percent Effect,"30.3 µM, […]",-50.27%
COc1cc(N2CCC3(CCCN(Cc4ccccn4)C3)C2)ncn1.O=C(O)C(F)(F)F (stereo not given),Percent Effect,"30.3 µM, […]",-81.3%
Cc1cnn(C2CN(Cc3nnc(C4CC4)o3)C2)c1,Percent Effect,"30.3 µM, […]",93.44%
Cc1nc(CN2CCCC(CCc3ccccc3C(F)(F)F)C2)no1 (stereo not given),Percent Effect,"30.3 µM, […]",87.44%
CC(C)N(C)Cc1cnc2n1CCN(CCc1ccccc1)C2.O=C(O)C(F)(F)F.O=C(O)C(F)(F)F,Percent Effect,"30 µM, 30.03 µM",55.49%
CNc1cc(C)nc(N2C[C@H](NC(=O)C3CCOCC3)[C@@H](C3CC3)C2)n1,Percent Effect,"30 µM, 30.03 µM",-23.63%
COC(=O)[C@H](CCSC)NC(=O)Cn1ccc2c(Cl)cccc21,Percent Effect,"30 µM, 30.03 µM",-28.3%
c1ccc(-c2nc3c(c(NCc4nnc5n4CCC5)n2)CCNC3)cc1,Percent Effect,"30.3 µM, […]",7.408%
CCCc1noc(CS(=O)(=O)c2cccc(OC)c2)n1,Percent Effect,"30.3 µM, […]",58.74%
CN(c1ccc(CNC(=O)c2ccc(O)nc2)cc1)C1CCCCC1,Percent Effect,"30 µM, 30.03 µM",-19.08%
CN(C)c1cccc(C2CCCN2Cc2nnnn2C2CC2)c1 (stereo not given),Percent Effect,"30 µM, 30.03 µM",-5.59%
COc1cc(OC)c(C2Nc3cc(Cl)ccc3C3=NCCN32)cc1OC (stereo not given),Percent Effect,"30 µM, 30.03 µM",4.882%
Cc1nc(CCN)cc(N2CCC(O)(c3ccccc3)C2)n1 (stereo not given),Percent Effect,"30 µM, 30.03 µM",-28.3%
CC(=O)NCC(=O)N1CCCC(C(=O)c2ccc(C(C)(C)C)cc2)C1 (stereo not given),Percent Effect,"30.3 µM, […]",-72.68%
Oc1cc(CNCCCN2CCCC2)nc2ccc(F)cc12,Percent Effect,"30 µM, 30.03 µM",-52.8%
O=C(O)C(F)(F)F.O=C([C@@H]1CCO[C@@H]2CCN(CC3CCOCC3)C[C@H]21)N1CCCO1,Percent Effect,"30 µM, 30.03 µM",-11.19%
COc1ccccc1CC1CCCN(CCC#N)C1 (stereo not given),Percent Effect,"30 µM, 30.03 µM",-5.815%
COCC(=O)NC[C@]12COC[C@H]1CN(Cc1ccc3c(c1)OCO3)C2.O=C(O)C(F)(F)F,Percent Effect,"30.3 µM, […]",5.113%
Cc1ncsc1C(=O)N1CC[C@@]2(O)CCN(C(=O)N3CCCC3)C[C@H]2C1,Percent Effect,"30.3 µM, […]",-70.48%
COCCN1CCC(CNC(=O)C2(c3ccccc3)CCC2)C1 (stereo not given),Percent Effect,"30.3 µM, […]",-7.306%
CCOc1cc(CNC(=O)c2cnn(CC)c2C(F)(F)F)ccn1,Percent Effect,"30 µM, 30.03 µM",1.219%
FC1(F)CCN(Cc2cccnc2)CC12CCN(c1cnccn1)C2.O=C(O)C(F)(F)F.O=C(O)C(F)(F)F.O=C(O)C(F)(F)F (stereo not given),Percent Effect,"30.3 µM, […]",-8.346%
CN(C)C(=O)[C@H]1C[C@H]2OCC[C@H]2N(Cc2ccc3ccccc3n2)C1.O=C(O)C(F)(F)F.O=C(O)C(F)(F)F,Percent Effect,"30.3 µM, […]",-111.9%
COc1ccc(C2Nc3cc(Cl)ccc3C3=NCCN32)cc1OC (stereo not given),Percent Effect,"30 µM, 30.03 µM",25.02%
O=C(COCc1ccccc1Cl)N1CCN(c2ccc(Br)cn2)CC1,Percent Effect,"30.3 µM, […]",6.228%
COc1ccc(C(=O)NC[C@H]2COCc3nc4cc(C)ccc4n32)cc1,Percent Effect,"30.3 µM, […]",101.3%
O=C(Nc1ccccc1)c1ccc2c(c1)C1(CCCCC1)CN2.O=C(O)C(F)(F)F,Percent Effect,"30.3 µM, […]",97.07%
CC(=O)N(C)C1CCN(C(=O)c2cccc3c2ccn3C)CC1,Percent Effect,"30.3 µM, […]",1.635%
CN1CCN(C(=O)[C@H]2C[C@H]3[C@H](CCN3Cc3cccs3)O2)CC1.O=C(O)C(F)(F)F.O=C(O)C(F)(F)F,Percent Effect,"30.3 µM, […]",-15.62%
O=C(c1cnc(-c2ccco2)s1)N1CCCCC1Cn1cccn1 (stereo not given),Percent Effect,"30.3 µM, […]",-0.6425%
CN(C)C1COC2(CCN(Cc3ccc4c(c3)OCO4)CC2)C1.O=C(O)C(F)(F)F.O=C(O)C(F)(F)F (stereo not given),Percent Effect,"30.3 µM, […]",39.28%
c1ccc(-c2cc(CNCCN3CCOCC3)c3nnnn3c2)cc1,Percent Effect,"30.3 µM, […]",-21.36%
c1ccc(-c2cc(CNCCN3CCCC3)c3nnnn3c2)cc1,Percent Effect,"30.3 µM, […]",99.79%
c1ccc(-c2cc(CNCCCN3CCCCC3)c3nnnn3c2)cc1,Percent Effect,"30.3 µM, […]",-3.089%
O=C(N1CCOCC1)N1CCc2ncnc(NC3CCC3)c2CC1.O=C(O)C(F)(F)F,Percent Effect,"30.3 µM, […]",-46.89%
O=C(Cn1cccn1)Nc1ccc(N2CCCCC2)cc1,Percent Effect,"30 µM, 30.03 µM",-14.86%
Cc1cccnc1[C@]1(O)CC[C@H]2CN(Cc3cccc(Cl)c3Cl)C[C@H]21.O=C(O)CC(O)(CC(=O)O)C(=O)O,Percent Effect,"30.3 µM, […]",-4.562%
Cc1ccc(SC2CCCC2)c(C(=O)NCCO)c1,Percent Effect,"30 µM, 30.03 µM",-19.93%
Cc1ccc(C(O)CNCc2c(C(C)C)nn(C)c2N(C)C)cc1 (stereo not given),Percent Effect,"30 µM, 30.03 µM",54.73%
CC(C)c1nn(C)c(N(C)C)c1CNCC(O)c1cccc(F)c1 (stereo not given),Percent Effect,10 µM,-45.99%
COCc1ccccc1CNCc1c(C(C)C)nn(C)c1N(C)C,Percent Effect,10 µM,-17.78%
CC(C)c1nn(C)c(N(C)C)c1CNCC(O)c1ccccc1 (stereo not given),Percent Effect,"30.3 µM, […]",9.453%
same,Percent Effect,"10 mM, 10 mM as filed; unlikely as a test dose",-25.34%
COc1ncccc1CNCc1c(C(C)C)nn(C)c1N(C)C,Percent Effect,"30.3 µM, […]",0.2022%
COc1cccc(CNCc2c(C(C)C)nn(C)c2N(C)C)c1OC,Percent Effect,"30 µM, 30.03 µM",101.8%
Cc1ccc(CN(CCCN2CCOCC2)Cc2[nH]cnc2C)o1.O=C(O)CC(O)(CC(=O)O)C(=O)O,Percent Effect,"30.3 µM, […]",-12.11%
CN(C)CCNC(=O)C1Cc2nc(-c3ccccc3)sc2N1CC1CC1.O=C(O)C(F)(F)F (stereo not given),Percent Effect,"30.3 µM, […]",23.06%
O=C(C1CCOCC1)N1CCc2onc(COc3cccnc3)c2C1.O=C(O)C(F)(F)F,Percent Effect,"30.3 µM, […]",-638.1%
COc1cc(CN(C)[C@@H]2COC[C@H]2c2ccc(F)cc2)cc(OC)c1.O=C(O)CC(O)(CC(=O)O)C(=O)O,Percent Effect,"30.3 µM, […]",-25.55%
Cc1ccc(N2CC[C@H]3O[C@@H](C(=O)N4CCCO4)CC[C@H]32)nn1.O=C(O)C(F)(F)F,Percent Effect,"30.3 µM, […]",-45.1%
